A short description of assay [1]: small molecules captured by biotinylated probe aFSTL3 – biochemical, small-molecule microarray, fluorescence 635/667, stem cell growth factor project, primary screen (AID 1064).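 Further: measures binding of the biotinylated anti-FSTL3 antibody to printed compounds.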 The conditions noted are these: higher = more signal.
A short description of assay [2]: binders from COS7 lysate, DM2A8 probe, primary screen, torsin A project, cell lysate, small-molecule microarray, fluorescence 635/667 (AID 1065). The conditions noted are these: higher = more signal, COS7 lysate expressing mutant human TOR1A.
The nature of assay [3]: small molecules captured by biotinylated probe aFGF2 – biochemical, small-molecule microarray, fluorescence 635/667, stem cell growth factor project, primary screen (AID 1067).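 Further: measures binding of biotinylated aFGF2 protein to printed compounds on slides; z-score merges feature fluorescence and signal-to-noise across triplicate slides.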 To be noted: higher = more signal.
A short description of assay [4]: small molecules captured by biotinylated probe aFGF10 – biochemical, small-molecule microarray, fluorescence 635/667, stem cell growth factor project, primary screen (AID 1071).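 Further: score merges 667 nm spot intensity and signal to noise from triplicate slides.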 To be noted: higher = more signal.
Assay [5] concerns the target Neurogenic locus notch homolog protein 2 (Homo sapiens) (UniProt Q04721). Briefly: small molecules binding Notch2 protein – biochemical, small-molecule microarray, 635 nm fluorescence, stem cell growth factors, primary screen (AID 1073). The conditions noted are these: higher = more signal.
For assay [6], the target named is Pro-neuregulin-1, membrane-bound isoform (Homo sapiens) (UniProt Q02297). The assay can be described thus: small molecules binding neuregulin-1 protein – biochemical, small-molecule microarray, fluorescence 635/667, psychiatric disease protein project, primary screen (AID 1075).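 Further: score combines 667 nm spot fluorescence with signal to noise.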 To be noted: NRG1 binding, 635 nm fluorescence, higher = more signal.
Assay [7] relates to Neuregulin-1 EGF-like domain. Briefly: small molecules binding NRG1 EGF domain – biochemical, small-molecule microarray, 635 nm fluorescence, primary screen (AID 1081).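 Further: binding of the protein to compounds printed on small-molecule microarray slides.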 To be noted: higher = more signal.
Assay [8] in a line: FRG1 expression reporter modulators in myotubes – cell-based, C2C12 myotubes, firefly/Renilla luciferase, luminescence, FRG1 inhibition for FSHD, primary screen (AID 1084). The conditions noted are these: FRG1 promoter luciferase, higher = more signal, called active from +8 up or from −8 down.
Assay [9] is described as follows: small molecules captured by biotinylated probe aFST – biochemical, small-molecule microarray, fluorescence 635/667, stem cell growth factor project, primary screen (AID 1086).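 Further: score merges 667 nm fluorescence with signal-to-noise of each printed compound spot.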 To be noted: higher = more signal.
The nature of assay [10]: binders of probe aHhip on microarray, primary screen, stem cell growth factor project, biochemical, small-molecule microarray, fluorescence 635/667 (AID 1087).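 Further: score merges spot fluorescence at 667nm with spot signal to noise ratio.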 The conditions noted are these: higher = more signal.
Assay [11] concerns PRMT1 (protein arginine N-methyltransferase 1). The assay can be described thus: small molecules binding arginine methyltransferase PRMT1 – biochemical, small-molecule microarray, 635 nm fluorescence, primary screen (AID 1088).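 Further: binding of Prmt1 protein to compounds spotted on small-molecule microarray slides.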 To be noted: higher = more signal.
Assay [12] can be described thus: growth effects on S. cerevisiae YJM789 – YJM789 clinical isolate, OD600, 24 h, basal, primary screen (AID 1089).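 Further: growth of clinical yeast isolate S. cerevisiae YJM 789 seeded 1000 cells per well; test concentration not given here.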 To be noted: higher = more signal, called active from +8 up or from −8 down.
The nature of assay [13]: S. pombe growth modifiers, basal conditions – strain 972, OD600, 24 h, no modulator, primary screen (AID 1090).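 Further: basal condition with compound alone and no growth modifier present; test concentration not given here.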 To be noted: S. pombe 972 growth, higher = more signal, called active from +8 up or from −8 down.
A short description of assay [14]: budding yeast growth modifiers under rapamycin – strain BY4716, OD600, 96 h, primary screen (AID 1091). Further: test concentration not given here. To be noted: S. cerevisiae BY4716 + rapamycin, higher = more signal, called active from +8 up or from −8 down.
The target in assay [15] is Torsin-1A-interacting protein 2 (Homo sapiens) (UniProt Q8NFQ8). Briefly: small molecules binding lysate-expressed LULL1 – cell lysate, human LULL1 lysate, 635/667 nm fluorescence, primary screen (AID 1092).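 Further: probe is lysate of COS7 cells overexpressing human LULL1; score merges per-feature 667 nm fluorescence with signal-to-noise.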 To be noted: small-molecule microarray, hLULL1 lysate binding, 635 nm fluorescence; higher = more signal.
A short description of assay [16]: optical density change of DRC41 E. coli – strain DRC41, OD650, 24 h, E. coli filamentation project, primary screen (AID 1093).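 Further: MC1000 strain lacking acrAB efflux and sulA so SOS filamentation is blocked; test concentration not given here.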 To be noted: E. coli DRC41 growth, higher = more signal, called active from +8 up or from −8 down.
Assay [17] can be described thus: probe aLefty2 binding to arrayed compounds – biochemical, biotinylated probe, 635/667 nm fluorescence, primary screen (AID 1094).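 Further: score merges spot fluorescence near 667 nm with spot signal-to-noise ratio.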 To be noted: small-molecule microarray, higher = more signal.
In assay [18] the test system is Noggin (protein binding on small-molecule microarray). Briefly: small molecules binding Noggin protein – biochemical, 635/667 nm fluorescence, primary screen (AID 1095).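 Further: score merges 667 nm feature fluorescence with signal to noise over triplicate slides.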 The conditions noted are these: 635 nm fluorescence, higher = more signal.
The target of assay [19] is Neurogenic locus notch homolog protein 3 (Homo sapiens) (UniProt Q9UM47). Briefly: small molecules binding NOTCH3 protein – biochemical, 635/667 nm fluorescence, primary screen (AID 1096). To be noted: small-molecule microarray, 635 nm fluorescence, higher = more signal.
Assay [20] is described as follows: probe aEGFR binding to arrayed compounds – biochemical, biotinylated probe, 635/667 nm fluorescence, primary screen (AID 1097).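 Further: probe is a biotinylated anti-EGFR antibody binding compounds printed on slides; score combines fluorescence near 667 nm and signal to noise of each spot.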 To be noted: small-molecule microarray, higher = more signal.

This passage reports composite z-score and z-score results from PubChem BioAssay.

Each structure is given as a SMILES string. Activity calls are given as the source filed them.

Neurogenic locus notch homolog protein 2 (Homo sapiens), sequence (Q04721 whole entry, looked up, canonical isoform): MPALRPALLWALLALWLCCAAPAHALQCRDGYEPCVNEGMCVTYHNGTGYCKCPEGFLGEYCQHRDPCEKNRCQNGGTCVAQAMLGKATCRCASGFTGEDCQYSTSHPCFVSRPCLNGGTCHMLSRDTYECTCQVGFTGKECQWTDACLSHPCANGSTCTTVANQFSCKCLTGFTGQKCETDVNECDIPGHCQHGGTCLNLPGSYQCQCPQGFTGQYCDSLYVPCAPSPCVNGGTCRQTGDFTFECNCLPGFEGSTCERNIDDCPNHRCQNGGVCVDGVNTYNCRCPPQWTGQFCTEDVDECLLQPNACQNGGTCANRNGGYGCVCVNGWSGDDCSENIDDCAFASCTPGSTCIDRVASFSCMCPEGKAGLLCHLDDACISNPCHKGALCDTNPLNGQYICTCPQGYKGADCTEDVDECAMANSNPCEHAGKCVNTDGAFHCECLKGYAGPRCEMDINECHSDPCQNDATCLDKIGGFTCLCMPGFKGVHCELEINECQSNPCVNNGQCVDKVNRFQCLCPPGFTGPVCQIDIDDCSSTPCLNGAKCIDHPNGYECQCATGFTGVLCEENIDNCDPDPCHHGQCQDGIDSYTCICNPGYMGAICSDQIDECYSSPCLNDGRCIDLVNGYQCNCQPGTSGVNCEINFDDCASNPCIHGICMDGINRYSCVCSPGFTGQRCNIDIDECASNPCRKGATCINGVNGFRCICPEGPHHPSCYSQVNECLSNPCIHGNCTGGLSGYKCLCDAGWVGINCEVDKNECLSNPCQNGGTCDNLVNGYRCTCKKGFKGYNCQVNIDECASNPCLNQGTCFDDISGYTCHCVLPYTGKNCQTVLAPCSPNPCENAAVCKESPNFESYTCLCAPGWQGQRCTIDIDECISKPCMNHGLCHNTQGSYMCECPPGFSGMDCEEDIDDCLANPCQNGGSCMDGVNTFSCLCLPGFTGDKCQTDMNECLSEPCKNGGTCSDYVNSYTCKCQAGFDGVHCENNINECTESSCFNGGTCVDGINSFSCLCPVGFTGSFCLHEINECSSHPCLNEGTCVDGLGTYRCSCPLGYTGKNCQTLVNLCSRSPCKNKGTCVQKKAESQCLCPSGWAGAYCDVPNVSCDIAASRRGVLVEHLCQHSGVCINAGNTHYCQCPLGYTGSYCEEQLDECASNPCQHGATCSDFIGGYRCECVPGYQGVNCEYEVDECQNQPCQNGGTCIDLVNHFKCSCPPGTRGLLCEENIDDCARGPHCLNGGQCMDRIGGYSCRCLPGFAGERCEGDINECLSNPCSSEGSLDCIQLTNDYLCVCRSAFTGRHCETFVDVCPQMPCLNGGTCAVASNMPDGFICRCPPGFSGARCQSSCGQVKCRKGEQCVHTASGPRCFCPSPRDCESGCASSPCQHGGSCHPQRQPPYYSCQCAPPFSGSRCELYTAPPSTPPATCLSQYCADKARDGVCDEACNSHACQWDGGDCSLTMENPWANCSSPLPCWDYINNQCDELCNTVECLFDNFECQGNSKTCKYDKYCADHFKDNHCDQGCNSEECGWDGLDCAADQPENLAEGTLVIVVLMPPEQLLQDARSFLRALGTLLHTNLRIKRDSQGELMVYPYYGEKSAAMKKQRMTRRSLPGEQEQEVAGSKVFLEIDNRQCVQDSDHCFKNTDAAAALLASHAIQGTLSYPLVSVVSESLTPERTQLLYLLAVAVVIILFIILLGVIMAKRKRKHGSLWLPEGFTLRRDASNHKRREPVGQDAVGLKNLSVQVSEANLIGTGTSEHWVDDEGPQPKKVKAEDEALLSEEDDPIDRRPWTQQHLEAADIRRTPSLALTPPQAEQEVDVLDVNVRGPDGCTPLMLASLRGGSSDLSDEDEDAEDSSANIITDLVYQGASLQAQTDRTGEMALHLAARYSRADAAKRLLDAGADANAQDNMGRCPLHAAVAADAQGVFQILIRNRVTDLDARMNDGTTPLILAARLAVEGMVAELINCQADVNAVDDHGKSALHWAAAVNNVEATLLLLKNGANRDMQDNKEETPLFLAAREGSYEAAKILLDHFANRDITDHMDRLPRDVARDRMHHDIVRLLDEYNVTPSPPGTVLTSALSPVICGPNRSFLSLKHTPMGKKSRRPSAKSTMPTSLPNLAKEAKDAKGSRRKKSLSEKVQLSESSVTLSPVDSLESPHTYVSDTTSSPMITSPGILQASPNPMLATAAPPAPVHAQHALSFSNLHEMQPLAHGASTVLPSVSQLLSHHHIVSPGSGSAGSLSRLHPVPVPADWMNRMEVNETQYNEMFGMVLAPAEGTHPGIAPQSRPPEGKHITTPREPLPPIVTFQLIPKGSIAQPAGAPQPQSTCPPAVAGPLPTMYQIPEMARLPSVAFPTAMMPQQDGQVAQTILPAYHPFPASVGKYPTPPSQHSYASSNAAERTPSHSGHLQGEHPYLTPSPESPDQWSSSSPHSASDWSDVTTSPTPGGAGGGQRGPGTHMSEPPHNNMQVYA
Neurogenic locus notch homolog protein 3 (Homo sapiens), sequence (Q9UM47 whole entry, looked up): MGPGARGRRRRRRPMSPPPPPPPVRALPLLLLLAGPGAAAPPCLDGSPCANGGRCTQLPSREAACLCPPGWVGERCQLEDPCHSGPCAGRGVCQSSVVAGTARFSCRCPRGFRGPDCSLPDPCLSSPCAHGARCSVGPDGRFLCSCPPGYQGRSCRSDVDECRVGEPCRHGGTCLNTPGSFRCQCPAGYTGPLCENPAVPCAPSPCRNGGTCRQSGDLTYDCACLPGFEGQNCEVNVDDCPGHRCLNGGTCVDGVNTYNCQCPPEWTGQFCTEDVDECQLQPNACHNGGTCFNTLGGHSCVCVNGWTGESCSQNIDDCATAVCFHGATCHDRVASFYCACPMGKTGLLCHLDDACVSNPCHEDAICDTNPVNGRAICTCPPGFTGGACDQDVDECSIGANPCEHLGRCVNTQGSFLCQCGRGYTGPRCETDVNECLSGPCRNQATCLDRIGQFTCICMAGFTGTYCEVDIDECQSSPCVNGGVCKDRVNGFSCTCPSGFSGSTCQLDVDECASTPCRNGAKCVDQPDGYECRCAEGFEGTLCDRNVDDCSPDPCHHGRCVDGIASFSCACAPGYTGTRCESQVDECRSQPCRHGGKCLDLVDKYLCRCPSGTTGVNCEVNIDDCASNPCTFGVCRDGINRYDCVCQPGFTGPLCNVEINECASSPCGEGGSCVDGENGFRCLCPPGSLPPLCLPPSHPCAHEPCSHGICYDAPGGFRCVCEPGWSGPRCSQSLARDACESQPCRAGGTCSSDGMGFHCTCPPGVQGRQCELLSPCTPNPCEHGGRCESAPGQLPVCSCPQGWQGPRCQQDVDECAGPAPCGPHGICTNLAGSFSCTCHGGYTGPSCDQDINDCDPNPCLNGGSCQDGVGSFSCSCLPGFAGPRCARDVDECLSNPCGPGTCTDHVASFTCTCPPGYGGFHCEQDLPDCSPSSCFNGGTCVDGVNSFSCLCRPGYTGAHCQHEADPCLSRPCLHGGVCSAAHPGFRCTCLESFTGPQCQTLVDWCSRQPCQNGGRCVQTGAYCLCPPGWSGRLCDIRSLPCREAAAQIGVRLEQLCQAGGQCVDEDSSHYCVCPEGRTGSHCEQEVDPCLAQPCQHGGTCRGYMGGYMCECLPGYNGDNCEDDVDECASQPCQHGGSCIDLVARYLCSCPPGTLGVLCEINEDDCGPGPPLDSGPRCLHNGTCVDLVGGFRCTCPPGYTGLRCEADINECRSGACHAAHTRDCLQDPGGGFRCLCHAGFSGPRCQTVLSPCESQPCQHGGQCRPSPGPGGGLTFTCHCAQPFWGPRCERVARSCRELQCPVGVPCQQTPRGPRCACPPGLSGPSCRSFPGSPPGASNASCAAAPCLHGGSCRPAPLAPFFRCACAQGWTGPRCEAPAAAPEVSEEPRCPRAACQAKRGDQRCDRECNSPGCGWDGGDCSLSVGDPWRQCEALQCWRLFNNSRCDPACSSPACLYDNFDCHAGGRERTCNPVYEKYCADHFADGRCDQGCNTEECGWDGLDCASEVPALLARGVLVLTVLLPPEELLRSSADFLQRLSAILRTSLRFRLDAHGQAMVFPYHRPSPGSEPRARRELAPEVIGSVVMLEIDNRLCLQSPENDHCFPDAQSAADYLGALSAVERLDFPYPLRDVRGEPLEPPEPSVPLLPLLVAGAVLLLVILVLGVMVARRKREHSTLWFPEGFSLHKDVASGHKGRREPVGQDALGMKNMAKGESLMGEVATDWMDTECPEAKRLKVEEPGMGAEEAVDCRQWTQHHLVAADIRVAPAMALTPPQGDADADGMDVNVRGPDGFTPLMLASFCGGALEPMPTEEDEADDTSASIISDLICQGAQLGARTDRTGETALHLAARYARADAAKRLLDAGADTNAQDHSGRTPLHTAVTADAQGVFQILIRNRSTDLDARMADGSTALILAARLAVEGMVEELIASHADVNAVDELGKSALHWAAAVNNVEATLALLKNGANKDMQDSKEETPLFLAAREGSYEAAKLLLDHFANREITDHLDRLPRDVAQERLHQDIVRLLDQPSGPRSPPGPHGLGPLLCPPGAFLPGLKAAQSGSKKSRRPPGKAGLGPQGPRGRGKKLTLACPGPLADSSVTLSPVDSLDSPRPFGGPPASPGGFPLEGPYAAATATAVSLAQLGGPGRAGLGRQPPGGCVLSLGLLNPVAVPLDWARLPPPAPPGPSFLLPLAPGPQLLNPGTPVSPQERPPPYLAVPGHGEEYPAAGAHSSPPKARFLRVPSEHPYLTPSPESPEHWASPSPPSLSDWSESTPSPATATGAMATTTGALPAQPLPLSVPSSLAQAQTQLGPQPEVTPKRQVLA

Consider `CCOC(=O)C1=C[C@@H](c2ccccc2)N(S(=O)(=O)c2ccc(C)cc2)[C@H]1c1ccccc1`, for which the composite z-score in assay [1] was 0.119; in assay [2] it was -0.137; in assay [3], -0.0659; in assay [4] it was 0.21; in assay [5] it was 0.917; in assay [6] it was 0.442. Also, the composite z-score in assay [7] is 0.296; in assay [9], 0.171; in assay [10] it was -0.0994; in assay [11], 0.712; in assay [15], 0.91; in assay [17], -0.0113. Moreover, the composite z-score in assay [18] is 0.0762; in assay [19], 0.552; in [20], -0.112. For the same compound, the z-score was -0.401 (inactive) in [8]; -1.27 (inactive) in [12]; 0.517 (inactive) in assay [13]; 0.958 (inactive) in [14]; 0.6 (inactive) in assay [16].

For the compound `CCOC(=O)C1=CC[C@@H](c2ccccc2)N(S(=O)(=O)c2ccc(C)cc2)[C@H]1c1cccc(OC)c1`, the composite z-score in [1] is 0.154; in assay [2], -0.133; in assay [3] it was 0.0182; in [4], 0.31; in assay [5] it was 1.34; in assay [6], 1.28. Also, the composite z-score in assay [7] was 0.746; in assay [9], 0.648; in [10], -0.0203; in assay [11], 1.06; in [15], 2.19; in [17], 0.116. Besides, the composite z-score in [18] is -0.266; in [19] it was 0.618; in assay [20] it was -0.0407. Moreover, the z-score in assay [8] was -2.57 (inactive); in [12], 0.498 (inactive); in [13], 1.52 (inactive); in assay [14], 2.05 (inactive); in assay [16] it was -0.439 (inactive).

On to `Cc1ccc(C(C)CC(O)C2C=CC3C(=O)N(c4ccccc4)C(=O)C3N2Nc2ccc(C#N)cc2)o1` (stereo not given), for which the composite z-score in assay [1] is 0.0794; in assay [2] it was -0.28; in assay [3], 0.0489; in assay [4] it was 0.954; in [5] it was 1.7; in assay [6] it was 1.88. Also, the composite z-score in [7] was 1.08; in assay [9], 0.998; in assay [10], -0.283; in assay [11] it was 1.55; in assay [15] it was 3.46; in assay [17], 0.188. Besides, the composite z-score was 0.383 in assay [18], 1.13 in assay [19] and 0.122 in assay [20]. Further, the z-score in assay [8] was -0.629 (inactive); in [12] it was -26 (active); in [13], -16.8 (active); in assay [14], -3.16 (inactive); in assay [16] it was -0.0931 (inactive).

Consider `[N-]=[N+]=Nc1ccccc1C[C@]1(C(=O)O)N=C(c2ccc(OCCCO)cc2)O[C@H]1c1ccccc1N=[N+]=[N-]`, for which the composite z-score in assay [1] is 0.951; in assay [2], 0.618; in assay [3], 0.0857; in assay [4] it was 0.619; in [5], 1.23; in [6], 1. Moreover, the composite z-score was 1.04 in assay [7]; 0.992 in assay [9]; 0.543 in [10]; 1.43 in assay [11]; 3.05 in [15]; 0.376 in [17]. Besides, the composite z-score in assay [18] was -0.359; in [19] it was 0.942; in assay [20] it was 0.0729. In addition, the z-score in assay [8] was -1.57 (inactive); in [12] it was -0.228 (inactive); in [13], -0.896 (inactive); in assay [14], -1.17 (inactive); in assay [16], 0.814 (inactive).

`Nc1cc(Br)ccc1C(=O)O`: the composite z-score was -0.0861 in assay [1]; 0.0499 in [2]; -0.17 in assay [3]; 0.307 in [4]; 0.314 in [5]; 0.505 in assay [6]. In addition, the composite z-score in assay [7] is 0.742; in assay [9], 0.195; in [10], -0.229; in [11], 0.409; in assay [15] it was 0.568; in assay [17] it was -0.0664. The composite z-score is 0.136 in assay [18], 0.332 in assay [19] and -0.0961 in assay [20]. Moreover, the z-score in assay [8] was 0.0039 (inactive); in [12], -0.585 (inactive); in assay [13], -1.64 (inactive); in assay [14] it was -0.0096 (inactive); in assay [16] it was -1.2 (inactive).
